Reference: PubChem BioAssay (Tox21)
Several values for one entry are separate records, joined by “and”; a condition that tells them apart may be missing. Equal entries are not always repeated. Records with an inconclusive call do not appear. A call without a number means that no potency is given here. Activity calls are given as the source filed them. Unless noted, the call rests on the fitted dose curve; in most records, active means well fitted curve in the direction sought with a large enough effect in the repeat runs; inconclusive means weak or mixed curves; inactive means no such curve, though single readings can be large; an effect the other way counts as inactive or inconclusive.

Tests used:
[1] = qHTS assay to identify aromatase inhibitors - cell viability counter screen (AID 743084);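 further: cells stimulated with testosterone during compound exposure; nearly all actives have a fitted effect of over 55% in size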; further: potency means the concentration at half of the fitted maximal effect
[2] = target: Aryl hydrocarbon receptor (Homo sapiens) (UniProt P35869); test: qHTS assay to identify small molecule that activate the aryl hydrocarbon receptor (AhR) signaling pathway (AID 743085); further: nearly all actives have a fitted effect of over 15% in size; further: potency means the concentration at half of the fitted maximal effect;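 on activation: HG2L7.5c1 human HepG2 liver cells with stably integrated DRE-driven firefly reporter; series mostly up to about 70 µM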
Chain of Aryl hydrocarbon receptor (Homo sapiens) (P35869 whole entry, looked up): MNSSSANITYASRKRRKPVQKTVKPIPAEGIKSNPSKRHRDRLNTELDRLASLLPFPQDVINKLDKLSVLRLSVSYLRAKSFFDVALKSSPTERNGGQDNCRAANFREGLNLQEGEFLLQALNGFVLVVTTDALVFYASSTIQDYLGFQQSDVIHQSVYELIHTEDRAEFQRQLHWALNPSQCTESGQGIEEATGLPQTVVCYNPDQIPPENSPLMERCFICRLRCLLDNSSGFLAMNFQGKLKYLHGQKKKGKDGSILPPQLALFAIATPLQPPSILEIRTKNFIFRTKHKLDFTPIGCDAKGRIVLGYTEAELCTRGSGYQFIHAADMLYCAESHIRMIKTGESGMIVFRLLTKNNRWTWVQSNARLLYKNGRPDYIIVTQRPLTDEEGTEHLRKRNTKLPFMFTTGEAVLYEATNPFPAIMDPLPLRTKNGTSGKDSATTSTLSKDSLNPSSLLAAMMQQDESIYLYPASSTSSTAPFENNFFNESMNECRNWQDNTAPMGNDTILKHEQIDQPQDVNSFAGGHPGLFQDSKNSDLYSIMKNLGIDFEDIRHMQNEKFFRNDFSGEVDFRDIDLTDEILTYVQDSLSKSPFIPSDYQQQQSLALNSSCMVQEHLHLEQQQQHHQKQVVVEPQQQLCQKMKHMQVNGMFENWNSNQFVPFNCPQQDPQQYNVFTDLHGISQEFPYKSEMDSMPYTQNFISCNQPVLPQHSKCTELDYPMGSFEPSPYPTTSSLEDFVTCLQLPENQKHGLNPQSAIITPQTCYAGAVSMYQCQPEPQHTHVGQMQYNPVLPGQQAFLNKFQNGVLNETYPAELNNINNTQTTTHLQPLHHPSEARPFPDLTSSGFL
Procedure, shortened: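 AhR agonist activity is inferred from enhanced light output of a DRE-controlled firefly luciferase reporter in HepG2 cells, measured with ONE-Glo following 24 h treatment at 37C.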

[3] = qHTS assay to identify small molecule that activate the aryl hydrocarbon receptor (AhR) signaling pathway - cell viability counter screen (AID 743086); further: nearly all actives have a fitted effect of over 45% in size; further: potency means the concentration at half of the fitted maximal effect
Procedure, shortened: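 HepG2-AhR-luc (HG2L7.5c1) cells, 4000/well, were preincubated 5 h at 37C, exposed to compound in qHTS format for 24 hr at 37C, then given CellTiter-Fluor for 30 min; viability was read as fluorescence in the reporter wells.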

[4] = target: Peroxisome proliferator-activated receptor gamma (Homo sapiens) (UniProt P37231); test: qHTS assay to identify small molecule antagonists of the peroxisome proliferator-activated receptor gamma (PPARg) signaling pathway (AID 743191; calls by dose curve; further: series mostly up to about 63 µM; nearly all actives have a fitted effect of over 30% in size)
Chain of Peroxisome proliferator-activated receptor gamma (Homo sapiens) (P37231 whole entry, looked up): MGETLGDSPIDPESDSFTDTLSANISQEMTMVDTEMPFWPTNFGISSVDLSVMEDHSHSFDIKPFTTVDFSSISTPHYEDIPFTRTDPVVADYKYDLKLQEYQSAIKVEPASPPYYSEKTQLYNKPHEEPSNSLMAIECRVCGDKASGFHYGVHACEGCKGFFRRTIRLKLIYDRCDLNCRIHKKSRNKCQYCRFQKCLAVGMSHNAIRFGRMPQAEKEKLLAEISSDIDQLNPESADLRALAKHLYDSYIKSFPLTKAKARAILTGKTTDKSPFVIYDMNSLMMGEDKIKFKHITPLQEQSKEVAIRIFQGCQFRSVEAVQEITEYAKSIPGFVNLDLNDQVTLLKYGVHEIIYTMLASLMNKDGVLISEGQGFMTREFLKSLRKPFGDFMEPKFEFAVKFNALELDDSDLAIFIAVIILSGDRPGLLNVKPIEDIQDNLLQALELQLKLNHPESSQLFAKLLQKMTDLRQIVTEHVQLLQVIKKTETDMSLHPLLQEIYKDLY
Procedure, shortened: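 GeneBLAzer PPARg UAS-bla HEK293H cells carrying a UAS-driven beta-lactamase reporter were plated at 3000 cells/well, preincubated 5 h at 37C, then given compound for 17 h at 37C; LiveBLAzer B/G FRET substrate was read after 1 h at room temperature.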

[5] = qHTS assay to identify small molecule antagonists of the peroxisome proliferator-activated receptor gamma (PPARg) signaling pathway - cell viability counter screen (AID 743194); further: nearly all actives have a fitted effect of over 55% in size; further: potency means the concentration at half of the fitted maximal effect
Procedure, shortened: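 PPARg-UAS-bla HEK293H cells were plated, rested 5 h at 37 C, then treated with compounds plus rosiglitazone (50 nM final) for 17 h at 37 C; viability was then read by CellTiter-Glo luminescence after 30 min at room temperature.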

[6] = qHTS assay for small molecule agonists of the antioxidant response element (ARE) signaling pathway (AID 743202; active means well fitted activation curve with a large enough effect in the signal ratio in the repeat runs, not every such curve was filed as active; the % refers to the signal ratio; further: potency means the concentration at half of the fitted maximal effect)
Procedure, shortened: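 Compounds delivered in DMSO to ARE-bla HepG2 cells (2,000 cells/well, pre-incubated 5 h) and left 16 h at 37 C. LiveBLAzer B/G FRET substrate then added for 2 h at RT before fluorescence reading.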

[7] = qHTS assay for small molecule agonists of the antioxidant response element (ARE) signaling pathway - cell viability counter screen (AID 743203; calls by dose curve; further: nearly all actives have a fitted effect of over 55% in size; further: potency means the concentration at half of the fitted maximal effect)
Procedure, shortened: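 CellSensor ARE-bla HepG2 cells, 2,000 per well, rested 5 hrs at 37C/5% CO2, then exposed to compound in DMSO for 16 hrs; viability read as CellTiter-Glo luminescence after 30 min at room temperature, in the reporter wells.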

[8] = qHTS assay for small molecule activators of the heat shock response signaling pathway - cell viability counter screen (AID 743209); further: nearly all actives have a fitted effect of over 50% in size
Procedure, shortened: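 CellSensor HSE-bla HeLa cells, plated overnight at 37 C/5% CO2, were exposed to compounds in DMSO for 5 h at 37 C. Viability was then read in the same wells by CellTiter-Glo luminescence after 30 min at room temperature.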

[9] = qHTS assay for small molecule activators of the heat shock response signaling pathway (AID 743210; active means well fitted activation curve with a large enough effect in the signal ratio in the repeat runs, with a control signal flat, not every such curve was filed as active; the % refers to the signal ratio;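 further: HeLa cells with beta-lactamase reporter driven by heat shock elements; series mostly up to about 63 µM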)
Procedure, shortened: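 Reporter gene assay: HeLa cells stably bearing an HSE-bla construct, compound treatment 5 h at 37 C, LiveBLAzer substrate 2.5 h at RT, fluorescence intensity.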

[10] = qHTS assay to identify small molecule agonists of the peroxisome proliferator-activated receptor delta (PPARd) signaling pathway - cell viability counter screen (AID 743211); further: nearly all actives have a fitted effect of over 55% in size
Procedure, shortened: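 qHTS cell viability: PPARd-bla HEK293H; 17 h cpd, 37C; CellTiter-Glo, luminescence at 30 min RT.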

[11] = target: Peroxisome proliferator-activated receptor delta (Homo sapiens) (UniProt Q03181); test: qHTS assay to identify small molecule agonists of the peroxisome proliferator-activated receptor delta (PPARd) signaling pathway (AID 743212; calls by dose curve)
Chain of Peroxisome proliferator-activated receptor delta (Homo sapiens) (Q03181 whole entry, looked up): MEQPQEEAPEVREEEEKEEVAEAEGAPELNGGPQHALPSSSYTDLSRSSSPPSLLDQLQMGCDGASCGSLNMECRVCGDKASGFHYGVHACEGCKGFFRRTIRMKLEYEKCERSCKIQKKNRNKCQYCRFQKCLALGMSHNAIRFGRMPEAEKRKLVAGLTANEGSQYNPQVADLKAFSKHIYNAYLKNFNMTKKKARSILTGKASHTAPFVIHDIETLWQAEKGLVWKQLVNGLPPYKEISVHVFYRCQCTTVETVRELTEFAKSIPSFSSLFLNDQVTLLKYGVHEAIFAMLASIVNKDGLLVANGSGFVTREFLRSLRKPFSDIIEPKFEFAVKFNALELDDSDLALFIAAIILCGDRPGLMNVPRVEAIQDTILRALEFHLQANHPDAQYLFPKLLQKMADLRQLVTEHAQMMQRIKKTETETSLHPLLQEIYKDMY
Procedure, shortened: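 A PPARd-bla HEK293H line with beta-lactamase under an Upstream Activator Sequence is treated with compounds at 37 C. Substrate loading for 2 h at room temperature precedes the fluorescence measurement.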

[12] = target: Peroxisome proliferator-activated receptor delta (Homo sapiens) (UniProt Q03181); test: qHTS assay to identify small molecule antagonists of the peroxisome proliferator-activated receptor delta (PPARd) signaling pathway (AID 743215; active means well fitted inhibition curve with a large enough effect in the signal ratio in the repeat runs, not every such curve was filed as active; the % refers to the signal ratio;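 further: cells stimulated with agonist L165041 at 300 nM final during compound exposure; series mostly up to about 62 µM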)
Procedure, shortened: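 PPARd UAS-bla HEK293H cells were pre-incubated 5 h at 37 C, then given test compounds in DMSO plus agonist L165041 (300 nM final). After 17 h at 37 C, beta-lactamase FRET substrate was added; fluorescence read after 2 h at room temperature.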

[13] = qHTS assay to identify small molecule agonists of the farnesoid-X-receptor (FXR) signaling pathway - cell viability counter screen (AID 743218); further: nearly all actives have a fitted effect of over 45% in size
Procedure, shortened: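 FXR-UAS-bla HEK 293T cells, plated 5 h at 37 C, were exposed to compounds for 16 h at 37 C. CellTiter-Glo was then added to the same wells as the bla readout; luminescence read after 30 min at room temperature.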

[14] = qHTS assay to identify small molecule antagonists of the farnesoid-X-receptor (FXR) signaling pathway - cell viability counter screen (AID 743221; active means well fitted cell-killing curve with a large enough effect in the repeat runs, not every such curve was filed as active; further: nearly all actives have a fitted effect of over 50% in size; further: potency means the concentration at half of the fitted maximal effect)
Procedure, shortened: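 After a 5 h settling period, FXR-bla HEK 293T cells receive compound and chenodeoxycholic acid (50 uM final) and incubate 16 h at 37 C; CellTiter-Glo luminescence, read after 30 min at room temperature, reports cell viability.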

[15] = target: Vitamin D3 receptor (Homo sapiens) (UniProt P11473); test: qHTS assay to identify small molecule agonists of the vitamin D receptor (VDR) signaling pathway (AID 743222; calls by dose curve)
Chain of Vitamin D3 receptor (Homo sapiens) (P11473 whole entry, looked up): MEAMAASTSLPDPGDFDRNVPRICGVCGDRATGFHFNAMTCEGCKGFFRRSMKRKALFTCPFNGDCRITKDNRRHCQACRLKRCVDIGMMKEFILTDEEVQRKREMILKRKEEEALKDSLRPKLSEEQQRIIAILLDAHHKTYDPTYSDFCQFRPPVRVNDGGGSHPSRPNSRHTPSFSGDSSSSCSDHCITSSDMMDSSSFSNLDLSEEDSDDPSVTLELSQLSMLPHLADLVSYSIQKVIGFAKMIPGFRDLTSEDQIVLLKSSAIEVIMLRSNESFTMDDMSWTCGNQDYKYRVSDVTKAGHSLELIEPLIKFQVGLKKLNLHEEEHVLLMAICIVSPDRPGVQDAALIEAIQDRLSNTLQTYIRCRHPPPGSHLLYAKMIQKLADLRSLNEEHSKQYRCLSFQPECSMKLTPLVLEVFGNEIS
Procedure, shortened: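 VDR-bla cells were plated 4 h at 37C/5% CO2, then exposed to compounds in DMSO for 16 h. After LiveBLAzer B/G FRET substrate addition and 2 h at room temperature, beta-lactamase reporter fluorescence was read.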

[16] = target: Vitamin D3 receptor (Homo sapiens) (UniProt P11473); test: qHTS assay to identify small molecule antagonists of the vitamin D receptor (VDR) signaling pathway (AID 743223; active means well fitted inhibition curve with a large enough effect in the signal ratio in the repeat runs, not every such curve was filed as active; the % refers to the signal ratio)
Procedure, shortened: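 Reporter line VDR-bla; stimulus 1alpha,25-(OH)2 vitamin D3, 3 nM final; compound co-addition, 16 h 37C/5% CO2; LiveBLAzer B/G substrate 2 h RT; fluorescence intensity.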

[17] = target: Peroxisome proliferator-activated receptor gamma (Homo sapiens) (UniProt P37231); test: qHTS assay to identify small molecule agonists of the peroxisome proliferator-activated receptor gamma (PPARg) signaling pathway (AID 743094; active means well fitted activation curve with a large enough effect in the signal ratio in the repeat runs, not every such curve was filed as active; the % refers to the signal ratio)
Procedure, shortened: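 GeneBLAzer PPARg UAS-bla HEK293H cells carrying a stably integrated beta-lactamase reporter were pre-incubated 5 h at 37C, then exposed to compounds in DMSO for 17 h at 37C; LiveBLAzer B/G FRET substrate was added for 1 h at room temperature and fluorescence read.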

[18] = qHTS assay to identify small molecule antagonists of the peroxisome proliferator-activated receptor delta (PPARd) signaling pathway - cell viability counter screen (AID 743213); further: nearly all actives have a fitted effect of over 50% in size
Procedure, shortened: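 HEK293H PPARd UAS-bla cells, 5 h pre-incubation, compound + L165041 300 nM final, 17 h 37 C; B/G FRET substrate 2 h RT; then CellTiter-Glo 30 min RT, luminescence.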

[19] = target: Bile acid receptor (Homo sapiens) (UniProt Q96RI1); test: qHTS assay to identify small molecule antagonists of the farnesoid-X-receptor (FXR) signaling pathway (AID 743217; active means well fitted inhibition curve with a large enough effect in the signal ratio in the repeat runs, not every such curve was filed as active; the % refers to the signal ratio)
Chain of Bile acid receptor (Homo sapiens) (Q96RI1 whole entry, looked up): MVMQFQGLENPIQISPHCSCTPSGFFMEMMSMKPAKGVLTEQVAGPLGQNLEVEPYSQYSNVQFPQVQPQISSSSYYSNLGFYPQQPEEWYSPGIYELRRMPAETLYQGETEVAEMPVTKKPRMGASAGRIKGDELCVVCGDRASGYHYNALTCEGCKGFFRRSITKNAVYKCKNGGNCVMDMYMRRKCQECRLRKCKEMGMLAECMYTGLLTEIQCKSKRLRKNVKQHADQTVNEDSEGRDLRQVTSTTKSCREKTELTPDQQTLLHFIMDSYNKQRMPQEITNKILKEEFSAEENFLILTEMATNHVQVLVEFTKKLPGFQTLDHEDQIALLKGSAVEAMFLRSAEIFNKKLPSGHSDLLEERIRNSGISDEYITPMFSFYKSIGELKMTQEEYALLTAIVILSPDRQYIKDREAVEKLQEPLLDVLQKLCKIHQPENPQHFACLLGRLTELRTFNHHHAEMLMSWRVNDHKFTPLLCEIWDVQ
Procedure, shortened: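 FXR-UAS-bla HEK 293T cells pre-incubated 5 h at 37 °C, then exposed to compounds with chenodeoxycholic acid (50 uM final) for 16 h at 37 °C. Beta-lactamase reporter read by LiveBLAzer B/G FRET substrate fluorescence after 2 h at room temperature.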

[20] = target: Bile acid receptor (Homo sapiens) (UniProt Q96RI1); test: qHTS assay to identify small molecule agonists of the farnesoid-X-receptor (FXR) signaling pathway (AID 743220; active means well fitted activation curve with a large enough effect in the signal ratio in the repeat runs, not every such curve was filed as active; the % refers to the signal ratio)
Procedure, shortened: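 Beta-lactamase reporter under UAS control in GeneBLAzer FXR HEK 293T cells (5000/well) measured with LiveBLAzer FRET substrate after 2 h at room temperature. Compound exposure lasted 16 h at 37C.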

SMILES	Potency [1]	Potency [2]	Potency [3]	Potency [4]	Potency [5]	Potency [6]	Potency [7]	outcome [8]	outcome [9]	Potency [10]	Potency [11]	outcome [12]	Potency [13]	Potency [14]	outcome [15]	outcome [16]	Potency [17]	Potency [18]	outcome [19]	outcome [20]
COC(=O)c1cc(Cl)ccc1[N+](=O)[O-]	inactive	inactive	inactive	inactive	inactive	inactive	inactive	inactive	inactive	inactive	inactive	inactive	inactive	inactive	inactive	inactive	–	–	–	–
CCCCOC(=O)C(C)Oc1ccc(Oc2ccc(C(F)(F)F)cn2)cc1 (centres undefined)	inactive	inactive	inactive	–	inactive	–	inactive	inactive	inactive	inactive	–	inactive	–	inactive	–	inactive	inactive	inactive	inactive	inactive
CC(C)CC(C)(C)C	inactive	inactive	inactive	–	inactive	inactive	inactive	inactive	inactive	inactive	inactive	inactive	inactive	inactive	inactive	inactive	inactive	inactive	–	–
O=C(O)COCC(=O)O	inactive	inactive	inactive	–	inactive	inactive	inactive	inactive	inactive	inactive	–	–	inactive	inactive	inactive	inactive	inactive	inactive	inactive	inactive
CCCCC(CC)COCCC#N (centres undefined)	inactive	inactive	inactive	–	inactive	inactive	inactive	inactive	inactive	inactive	inactive	inactive	–	inactive	inactive	–	inactive	–	–	–
CCC(CC)C(=O)O	inactive	inactive	inactive	–	inactive	inactive	inactive	inactive	inactive	inactive	–	inactive	inactive	inactive	inactive	inactive	inactive	inactive	–	–
COc1ccc(C(=O)Nc2ccccc2)cc1[N+](=O)[O-]	inactive	30900 nM (active)	inactive	–	inactive	–	inactive	inactive	inactive	inactive	–	–	inactive	inactive	–	–	inactive	–	inactive	inactive
C=CC(O)CCCCC (centres undefined)	inactive	inactive	inactive	–	inactive	inactive	inactive	inactive	inactive	inactive	inactive	–	inactive	inactive	inactive	–	inactive	inactive	inactive	inactive
COc1ccc(CN(CCN(C)C)c2ncccn2)cc1	inactive	inactive	inactive	inactive	inactive	–	inactive	inactive	inactive	inactive	–	inactive	inactive	inactive	inactive	inactive	inactive	–	inactive	inactive
CC(C)NC(=O)c1ccccc1N	inactive	inactive	inactive	inactive	inactive	inactive	inactive	inactive	inactive	inactive	inactive	–	inactive	inactive	inactive	inactive	–	–	inactive	inactive
CS(C)=O	inactive	inactive	inactive	–	inactive	–	inactive	inactive	–	inactive	–	inactive	inactive	inactive	inactive	–	inactive	inactive	inactive	inactive
Nc1ncnc2c1ncn2[C@@H]1O[C@H](CO)[C@@H](O)[C@H]1O	inactive	inactive	inactive	inactive	inactive	–	inactive	inactive	inactive	inactive	–	–	inactive	inactive	inactive	inactive	inactive	inactive	inactive	inactive
OCCCO	inactive	inactive	inactive	inactive	inactive	inactive	inactive	inactive	inactive	inactive	–	inactive	inactive	inactive	inactive	inactive	–	inactive	–	–
C=C[Si](OCC)(OCC)OCC	inactive	inactive	inactive	–	inactive	inactive	inactive	inactive	inactive	inactive	–	–	inactive	inactive	inactive	inactive	–	inactive	–	–
C[C@]12CCC(=O)C=C1[C@@H]1C[C@@H]1[C@H]1[C@@H]3[C@@H]4C[C@@H]4[C@@]4(CCC(=O)O4)[C@@]3(C)CC[C@@H]12	inactive	inactive	inactive	–	inactive	–	inactive	inactive	inactive	inactive	–	–	–	inactive	–	inactive	–	inactive	–	–
O=C(Cl)c1ccc(F)c(Cl)c1	inactive	inactive	inactive	–	inactive	inactive	inactive	inactive	inactive	inactive	inactive	inactive	inactive	inactive	inactive	inactive	–	inactive	–	–
CC1(C)[C@@H]2CC[C@]3(C2)[C@@H]1C(=O)CCC3(C)C	inactive	inactive	inactive	–	inactive	inactive	inactive	inactive	inactive	inactive	inactive	inactive	inactive	inactive	inactive	inactive	–	–	inactive	inactive
CCOC(C)OCC	inactive	inactive	inactive	–	inactive	–	inactive	inactive	–	inactive	–	–	–	inactive	inactive	inactive	–	inactive	–	–
CC(C)C[C@H](NC(=O)[C@H](Cc1ccccc1)NC(=O)c1cnccn1)B(O)O	1330 nM (active)	inactive	376 nM (active) and 335 nM (active)	–	84.1 nM (active)	23.7 nM (active)	335 nM (active)	inactive	–	–	–	–	–	298 nM (active)	–	–	–	–	–	–
O=c1[nH][nH]c2ccccc12	inactive	62300 nM (active)	inactive	–	inactive	inactive	inactive	inactive	inactive	inactive	inactive	inactive	inactive	inactive	inactive	inactive	–	inactive	inactive	inactive
C=CCCC	inactive	inactive	inactive	–	inactive	inactive	inactive	inactive	inactive	inactive	inactive	inactive	inactive	inactive	inactive	inactive	–	inactive	–	–
CCCCCCCCCCCCCCCCC(=O)O	inactive	inactive	inactive	inactive	inactive	inactive	inactive	inactive	inactive	inactive	–	inactive	inactive	inactive	inactive	–	–	inactive	inactive	inactive
C[C@H](CN1CCCC1)C(=O)c1ccc(C(F)(F)F)cc1	inactive	inactive	inactive	–	inactive	–	inactive	inactive	inactive	–	inactive	inactive	inactive	inactive	inactive	–	–	–	inactive	inactive
Oc1ccc(Oc2ccccc2)cc1	inactive	inactive	inactive	–	inactive	18300 nM (active)	inactive	inactive	inactive	inactive	inactive	inactive	inactive	inactive	inactive	inactive	–	inactive	inactive	inactive
CC(C)Oc1ccccc1O	inactive	inactive	inactive	–	inactive	inactive	inactive	inactive	inactive	inactive	inactive	inactive	–	inactive	–	–	–	inactive	–	–
CC1(C)C(=O)NC(=O)N1CO	inactive	inactive	inactive	inactive	inactive	inactive	inactive	inactive	inactive	inactive	–	inactive	–	inactive	inactive	inactive	–	–	–	–
